Experimental data: PubChem BioAssay (NCATS)
Several values for one entry are separate records, joined by “and”; a condition that tells them apart may be missing. Equal entries are not always repeated. Inconclusive results are not listed. Entries that show only a call come without a potency. Some compounds were tested as several samples or in several runs, with calls that do not always agree. Activity calls are given as the source filed them. Calls come from the whole dose curve; as a rule, active = well fitted curve in the direction sought with a large enough effect; inconclusive = small, poorly fitted or top-dose-only effect, or another doubt; inactive = no such curve, though single readings can be large; an effect the other way counts as inactive or inconclusive.

How the values were obtained:
[1] = target: Cytochrome P450 3A7 (Homo sapiens) (UniProt P24462); assay: Cytochrome P450 family 3 subfamily A member 7 (CYP3A7) small molecule antagonists: luciferase biochemical qHTS assay (AID 1963596); note: nearly all actives have a fitted effect of over 40% in size
Chain of Cytochrome P450 3A7 (Homo sapiens) (P24462 whole entry, looked up): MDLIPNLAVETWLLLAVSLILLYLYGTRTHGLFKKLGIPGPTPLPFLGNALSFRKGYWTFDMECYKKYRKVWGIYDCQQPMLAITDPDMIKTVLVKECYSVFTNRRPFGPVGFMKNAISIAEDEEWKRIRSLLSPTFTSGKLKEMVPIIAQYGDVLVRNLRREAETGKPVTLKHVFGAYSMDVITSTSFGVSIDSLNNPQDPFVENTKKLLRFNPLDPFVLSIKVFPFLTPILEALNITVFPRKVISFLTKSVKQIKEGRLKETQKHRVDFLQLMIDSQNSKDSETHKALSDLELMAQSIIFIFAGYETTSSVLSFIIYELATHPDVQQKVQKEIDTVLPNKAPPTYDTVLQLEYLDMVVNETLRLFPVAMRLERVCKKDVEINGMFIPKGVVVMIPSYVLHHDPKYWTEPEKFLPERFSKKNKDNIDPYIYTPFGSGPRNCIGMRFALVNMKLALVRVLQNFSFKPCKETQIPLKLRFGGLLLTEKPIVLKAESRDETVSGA
Method in brief: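 Luminescence from luciferin released by CYP3A7 from a proluciferin substrate, read 20 min after detection reagent. Compound and enzyme-substrate mix sat 10 min before NADPH regeneration solution; reaction ran 1 h at room temperature.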

[2] = Viability qHTS for spleen associated tyrosine kinase inhibitor (SYKi) naive MV4-11 cells (AID 1963823); note: nearly all actives have a fitted effect of over 40% in size; note: potency is the fitted concentration of half-maximal effect
Method in brief: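 Seeding of 500 SYKi-naive MV4-11 cells per well onto pre-dispensed compounds preceded a 72 hr incubation at 37 C. Luminescent CellTiter-Glo signal, read after 10 min at room temperature, reflected viable cells.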

[3] = Viability qHTS for spleen associated tyrosine kinase inhibitor (SYKi) drug resistant MV4-11 cells (AID 1963824); note: nearly all actives have a fitted effect of over 35% in size; note: potency is the fitted concentration of half-maximal effect
Method in brief: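 SYK-inhibitor-resistant MV4-11 AML cells were seeded at 500 per well onto compound and cultured 72 hours (37 °C, 5% CO2). CellTiter-Glo was then added, and after 10 min at room temperature, luminescence gave viability.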

[4] = Quantitative highthroughput screen to assess conditional lethalithy of NOMO1 cells grown in RPMI1640 with untreated serum (RPMI+s) (AID 1963876); note: nearly all actives have a fitted effect of over 35% in size; note: potency is the fitted concentration of half-maximal effect
Method in brief: (§1)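 Each medium arm—HPLM with 10% dialyzed FBS, or RPMI1640 with 5 mM glucose and 10% untreated or dialyzed FBS—was screened against an 11-point, 3-fold compound titration for 48 h at 37 °C, with CellTiter-Glo luminescence as endpoint.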

[5] = Quantitative highthroughput screen to assess conditional lethalithy of NOMO1 cells grown in RPMI1640 with dialyzed fetal bovine serum (RPMI+ds) (AID 1963877); note: nearly all actives have a fitted effect of over 30% in size; note: potency is the fitted concentration of half-maximal effect; for Viability: series mostly up to about 46 µM
Method in brief: as §1

[6] = Quantitative highthroughput screen to assess conditional lethalithy of NOMO1 cells grown in Human Plasma-Like Medium with dialyzed fetal bovine serum (HPLM+ds) (AID 1963878); note: nearly all actives have a fitted effect of over 35% in size; note: potency is the fitted concentration of half-maximal effect
Method in brief: as §1

[7] = Quantitative highthroughput screen to assess conditional lethalithy of P12 Ichikawa cells grown in Human Plasma-Like Medium with dialyzed fetal bovine serum (HPLM+ds) (AID 1963879); settings: Potency: viability; note: nearly all actives have a fitted effect of over 35% in size; note: potency is the fitted concentration of half-maximal effect; for Viability: series mostly up to about 46 µM
Method in brief: as §1

[8] = Quantitative highthroughput screen to assess conditional lethalithy of P12 Ichikawa cells grown in RPMI1640 with dialyzed fetal bovine serum (RPMI+ds) (AID 1963880); settings: Potency: P12-Ichikawa viability; note: nearly all actives have a fitted effect of over 35% in size; note: potency is the fitted concentration of half-maximal effect
Method in brief: as §1

[9] = Quantitative highthroughput screen to assess conditional lethalithy of P12 Ichikawa cells grown in RPMI1640 with untreated serum (RPMI+s) (AID 1963881); settings: Potency: viability; note: nearly all actives have a fitted effect of over 35% in size; note: potency is the fitted concentration of half-maximal effect; for Viability: series mostly up to about 46 µM
Method in brief: as §1

[10] = Quantitative highthroughput screen to assess conditional lethalithy of SEM cells grown in RPMI1640 with unreated serum (RPMI+s) (AID 1963883); note: nearly all actives have a fitted effect of over 35% in size; note: potency is the fitted concentration of half-maximal effect
Method in brief: as §1

[11] = Quantitative highthroughput screen to assess conditional lethalithy of SEM cells grown in RPMI1640 with dialyzed fetal bovine serum (RPMI+ds) (AID 1963884); note: nearly all actives have a fitted effect of over 35% in size; note: potency is the fitted concentration of half-maximal effect; for Viability: series mostly up to about 46 µM
Method in brief: as §1

[12] = Cellular viability qHTS for adrenocortical cancer (ACC) cell line SW-13 (AID 1963989); settings: SW-13 ACC cells viability, CellTiter-Glo, 48 h; activity (max response): stronger effect = lower value; note: nearly all actives have a fitted effect of over 65% in size; note: potency is the fitted concentration of half-maximal effect;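 for activity (max response): cells grown in serum-free medium with ITS supplement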
Method in brief: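 Luminescent ATP read-out (CellTiter-Glo, 20 min at room temperature) measured metabolically competent SW-13 cells after 48 h compound treatment. Final concentrations spanned up to 46 uM; bortezomib served as positive control.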

[13] = Quantitative highthroughput screen to assess conditional lethalithy of SEM cells grown in Human Plasma-Like Medium with dialyzed fetal bovine serum (HPLM+ds) (AID 1963882); note: nearly all actives have a fitted effect of over 35% in size; note: potency is the fitted concentration of half-maximal effect; for Viability: series mostly up to about 46 µM
Method in brief: as §1

[14] = Cellular viability qHTS for adrenocortical cancer (ACC) cell line NCI-H295R (AID 1963990); note: nearly all actives have a fitted effect of over 60% in size; note: potency is the fitted concentration of half-maximal effect
Method in brief: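 IC50 and maximal efficacy derive from four-parameter logistic modelling of titration curves, with reads scaled between DMSO-only wells (0%) and doxorubicin hydrochloride (100% inhibition). Compounds spanned up to 46 uM over 48 h.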

Structure (SMILES) | Potency [1] | Potency [2] | Potency [3] | Potency [4] | Potency [5] | Potency [6] | Potency [7] | Potency [8] | Potency [9] | Potency [10] | Potency [11] | activity (max response) [12] | Potency [13] | Potency [14] | Potency [12]
O=c1[nH]c(-c2ccc(C(F)(F)F)cc2)nc2c1CSCC2 | inactive | 2.35 µM (active) | inactive | inactive | inactive | inactive | inactive | inactive | inactive | inactive | inactive | -10.8% (inactive) |  |  | 
NC(=O)OCC(COC(N)=O)c1ccccc1 | inactive | inactive | inactive | inactive | inactive | inactive | inactive | inactive | inactive | inactive | inactive | 2.38% (inactive) and -8.33% (inactive) | inactive | inactive | 
Nc1nc(F)nc2c1ncn2[C@@H]1O[C@H](CO)[C@@H](O)[C@@H]1O | inactive | 10.5 µM (active) and 16.8 µM (active) and 14.6 µM (active) | 13.2 µM (active) and 14.6 µM (active) | 469 nM (active) | 372 nM (active) | 418 nM (active) | 469 nM (active) | 372 nM (active) | 526 nM (active) | 105 nM (active) | 74.3 nM (active) |  | 93.5 nM (active) |  | 
Cc1cn([C@H]2C=C[C@@H](CO)O2)c(=O)[nH]c1=O | inactive | inactive | inactive | inactive | inactive | inactive | inactive | inactive | inactive | inactive |  | 4.28% (inactive) | inactive | inactive | 
COc1nc(N)nc2c1ncn2[C@@H]1O[C@H](CO)[C@@H](O)[C@@H]1O | inactive | inactive | inactive | inactive | inactive | inactive | inactive | inactive | inactive | inactive | inactive | -9.37% (inactive) | inactive | inactive | 
COC[C@H](NC(=O)c1cnc(C)s1)C(=O)N[C@@H](COC)C(=O)N[C@@H](Cc1ccccc1)C(=O)[C@@]1(C)CO1 | inactive | 0.0661 µM (active) | 83.3 nM (active) | 469 nM (active) | 469 nM (active) | 332 nM (active) | 235 nM (active) | 235 nM (active) | 264 nM (active) | 83.3 nM (active) | 83.3 nM (active) |  | 93.5 nM (active) | 282 nM (active) | 316 nM (active)
COC(=O)C1=C(C)NC(C)=C(C(=O)OCCN2CCN(C(c3ccccc3)c3ccccc3)CC2)C1c1cccc([N+](=O)[O-])c1 (centres undefined) | inactive | 11.9 µM (active) | 6680 nM (active) | inactive | inactive | inactive | inactive | inactive | inactive | inactive | inactive |  |  | 3980 nM (active) | 4470 nM (active)
CCOC(=O)C1=C(N)Oc2ccc(Br)cc2C1C(C#N)C(=O)OCC (centres undefined) | inactive | 13.2 µM (active) and inactive | 8.33 µM (active) and 11.6 µM (active) | inactive | inactive | inactive | inactive | inactive | inactive |  |  | -2.87% (inactive) | inactive | inactive | 
